EP2 mod: EP2 receptor modulators, cAMP readout, primary screen, cell-based, HTRF cAMP, PGE2 stimulation | Prostaglandin E2 receptor EP2 subtype (Homo sapiens), P43116 | EP2-expressing cells, cAMP HTRF FRET, PGE2 co-stimulation | induction, % at 25 µM | hit rate 0.83% among 260,000 | AID 940, 2007;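 active = compounds whose cAMP rise, as percent of the full-agonist control response, exceeds 60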;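 note: rat C6 glioma line stably carrying human EP2 under a CMV promoter; the protocol text gives 20 µM as final concentration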
Target sequence (P43116 whole entry, looked up): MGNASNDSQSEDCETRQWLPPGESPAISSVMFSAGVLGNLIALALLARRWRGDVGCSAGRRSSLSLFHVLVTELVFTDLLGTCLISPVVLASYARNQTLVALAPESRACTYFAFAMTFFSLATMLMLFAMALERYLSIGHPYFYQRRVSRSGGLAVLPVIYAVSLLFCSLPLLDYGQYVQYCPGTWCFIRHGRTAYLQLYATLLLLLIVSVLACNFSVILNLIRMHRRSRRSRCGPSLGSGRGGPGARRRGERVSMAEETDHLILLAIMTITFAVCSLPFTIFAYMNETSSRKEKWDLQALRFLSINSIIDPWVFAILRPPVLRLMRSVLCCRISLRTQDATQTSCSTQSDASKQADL
EP2 antag: human EP2 receptor antagonists, primary screen, TR-FRET cAMP, C6 glioma cells. inhibition, % at 25 µM. hit rate 0.52% among 260,000. C6 glioma cells expressing human EP2; cells stimulated with saturating PGE2. AID 1422, 2008;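 active = percent inhibition above 40 after rounding to a whole number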;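 note: rat C6 glioma host cells with rolipram phosphodiesterase inhibitor present; the protocol text gives 20 µM as final concentration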
S1P4 ag: S1P4 receptor agonists, primary screen, cell-based; S1P4-expressing cell line, agonist reporter assay; activation, % at 4.98 µM; hit rate 0.35% among 220,000; AID 1509, 2009; in the data active = activation above about 11%
S1P3 antag: S1P3 receptor antagonists, primary screen, cell-based; Sphingosine 1-phosphate receptor 3 (Homo sapiens), Q99500; CHO S1P3 NFAT-BLA reporter, FRET fluorescence, antagonist mode; inhibition, % at 4.98 µM; hit rate 0.27% among 170,000;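 active = inhibition above the plate cutoff, the mean inhibition of test wells on that plate plus 3 SD, cut at about 28% in these data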;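 note: cells challenged with S1P at its EC80 of 0.8 µM; blue over green emission ratio from cleaved BLA substrate after 4 h stimulation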
Pf gamet viab: late stage P. falciparum gametocyte viability inhibitors, primary screen, ATP luminescence, HTS | AID 743093, 2013 | hit rate 0.065% among 150,000 | P. falciparum stage V gametocytes, 24 h | inhibition, % at 10.9 µM;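 active = inhibition above the mean plus 3 SD of compounds within the control limits, set per campaign, cut at about 38% in these data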
S1P4 antagonist: S1P4 receptor antagonists, primary screen, cell-based | S1P4-expressing cells, antagonist mode, reporter read-out | hit rate 0.26% among 220,000 | AID 1510, 2009 | inhibition, % at 4.98 µM; in the data active = inhibition above about 29%
S1P4 agonist cf: S1P4 receptor agonists, retest, confirmation, cell-based, high throughput; hit rate 7% among 740; activation, % at 4.98 µM; AID 1523, 2009; shares compounds with S1P4 ag; S1P4 agonist cell-based reporter assay; in the data active = activation above about 12%
S1P1 ag: S1P1 receptor agonists, human, counter-screen for S1P4 agonist project, cell-based; shares compounds with S1P4 ag; S1P1 agonist cell-based assay, activation; activation, % at 4.98 µM; hit rate 4% among 740; in the data active = activation above about 21%
Target sequence (P21453 whole entry, looked up): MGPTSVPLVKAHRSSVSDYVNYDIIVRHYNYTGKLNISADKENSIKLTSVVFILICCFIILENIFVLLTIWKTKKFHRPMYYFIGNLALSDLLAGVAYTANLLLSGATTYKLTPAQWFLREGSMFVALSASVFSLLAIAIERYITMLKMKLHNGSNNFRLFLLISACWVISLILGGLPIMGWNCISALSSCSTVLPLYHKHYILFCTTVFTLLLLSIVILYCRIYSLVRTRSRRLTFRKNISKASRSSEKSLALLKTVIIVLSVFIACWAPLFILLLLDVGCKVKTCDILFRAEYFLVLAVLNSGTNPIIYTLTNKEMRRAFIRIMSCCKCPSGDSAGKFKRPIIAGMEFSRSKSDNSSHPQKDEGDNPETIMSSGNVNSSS
Of the large screens only hits and unclear results are named; the others gave an inactive call (follow-up assays come after a bar, where shown). In the library only some 1.9% were active in any assay of this set; here they are far more common.

Cc1ccc(N=Cc2nc(-c3ccc(C)cc3)oc2O)cc1	S1P4 ag 15.0 (no result: Pf gamet viab) | S1P4 agonist cf inactive | S1P1 ag inactive
CCc1nnc(NC=C2C(=O)OC(C)(C)OC2=O)s1	S1P4 ag 18.5 | S1P4 agonist cf inactive | S1P1 ag inactive
CCN(Cc1ccccc1)Cc1nc(CCc2ccccc2)no1	none
COc1ccc(-c2ccc(=O)n(CC3CCN(C(=O)C4CCCC4)CC3)n2)cc1	none (no result: EP2 antag, S1P4 ag, S1P3 antag, Pf gamet viab, S1P4 antagonist)
COc1ccc(OC)c(S(=O)(=O)NC(N)=NCCc2ccccc2OC)c1	S1P4 ag 23.1 (no result: Pf gamet viab) | S1P4 agonist cf inactive | S1P1 ag inactive
CCOC(=O)/C=c1\s/c(=C(\C#N)C(=O)OCC)n(-c2ccccc2)c1=O	S1P4 ag 159.9 (no result: S1P3 antag, Pf gamet viab) | S1P4 agonist cf inactive | S1P1 ag inactive
CC(=O)N1CCCc2cc(C(O)CN3CCN(c4cccc(Cl)c4)CC3)ccc21 (stereo not drawn)	none (no result: S1P4 ag, S1P3 antag, Pf gamet viab, S1P4 antagonist)
NC(=S)N/N=C/c1coc2ccc(F)cc2c1=O	S1P4 ag 36.4 | S1P4 agonist cf inactive | S1P1 ag inactive
COc1ccc(NC(=O)CC2C(=O)N(Cc3ccccc3)C(=S)N2CCN2CCOCC2)cc1 (stereo not drawn)	none
Cc1cc(C)c2c(n1)nn1c(N3CCC(C(N)=O)CC3)cc(C)nc21	none (no result: EP2 antag, S1P4 ag, S1P3 antag, Pf gamet viab, S1P4 antagonist)
CC1CC(NC(=O)CCn2c(=O)oc3ccccc32)CC(C)(C)C1 (stereo not drawn)	S1P4 ag 12.1 (no result: Pf gamet viab) | S1P4 agonist cf inactive | S1P1 ag inactive
NC(=S)N/N=C/c1coc2ccc(O)cc2c1=O	none
O=c1oc2ccccc2c(O)c1/C=N/c1ncccn1	none (no result: EP2 mod, S1P4 ag, Pf gamet viab, S1P4 antagonist)
Cc1ccc(C(N)=S)c(C)c1	S1P4 ag 17.1 (no result: Pf gamet viab) | S1P4 agonist cf inactive | S1P1 ag inactive
COc1cc(/C=C\c2nc(O)c([N+](=O)[O-])c(=O)[nH]2)ccc1OCc1ccc(C)cc1	none (no result: S1P4 ag, S1P3 antag, Pf gamet viab, S1P4 antagonist)
Cc1nc(SCC(=O)NC2CCCC2)[nH]c(=O)c1Cc1ccccc1	S1P4 ag 50.8 (no result: S1P3 antag) | S1P4 agonist cf inactive | S1P1 ag inactive
O=C(CNCC1CCCO1)Nc1ccc(N2CCCCCC2)cc1 (stereo not drawn)	none
O=S(=O)(c1ccc(-c2cn3ccccc3n2)cc1)N1CCOCC1	S1P4 ag 67.9 (no result: S1P3 antag) | S1P4 agonist cf inactive | S1P1 ag inactive
O=c1[nH][nH]c2nc(C(F)(F)F)cc(C(F)(F)F)c12	S1P4 ag 67.5 | S1P4 agonist cf inactive | S1P1 ag inactive
Cc1cc2cc3c(cc2nc1SCC(=O)O)CCC3	S1P4 ag 42.7 | S1P4 agonist cf inactive | S1P1 ag inactive
Cc1ccc(C2Nc3ccccc3-c3nc4ccccc4n32)o1 (stereo not drawn)	S1P4 ag 11.6 (no result: S1P3 antag, Pf gamet viab) | S1P4 agonist cf inactive | S1P1 ag inactive
Cc1ccc(-c2csc(NC(=O)C(C)C)n2)cc1	none (no result: S1P4 ag, S1P3 antag, Pf gamet viab, S1P4 antagonist)
Cc1cc(C(=O)CN2C(=O)C(=O)N(Cc3ccccc3)C2=O)c(C)n1CC1COc2ccccc2O1 (stereo not drawn)	none
CCOc1ccc(Oc2c(/C=N/NC(=O)COc3ccccc3OC)c(C)nn2-c2ccccc2)cc1	S1P4 ag 22.1 | S1P4 agonist cf inactive | S1P1 ag inactive
COc1ccc(OCCOCCOc2ccc(C)cc2[N+](=O)[O-])cc1	S1P4 ag 30.4 | S1P4 agonist cf inactive | S1P1 ag inactive
CN1CCN(CC(=O)Nc2cccc(C(F)(F)F)c2)CC1	none (no result: S1P4 ag, S1P3 antag, Pf gamet viab, S1P4 antagonist)
C[N+]1(NCC[N@+]2(C)CCc3ccccc3C2)CCCCC1	none (no result: S1P4 ag, S1P3 antag, Pf gamet viab, S1P4 antagonist)
C/C(=N\NC(=O)C(C)n1nc(C)c([N+](=O)[O-])c1C)c1ccccc1O (stereo not drawn)	S1P4 ag 103.0 (no result: Pf gamet viab) | S1P4 agonist cf inactive | S1P1 ag inactive
Cc1ccc(CNc2c(-c3cnn(C)c3C)nc3cnccn23)cc1	none (no result: EP2 antag, S1P4 ag, S1P3 antag, Pf gamet viab, S1P4 antagonist)
COc1cc2c(cc1CN(CCCn1ccnc1)Cc1ccccc1F)OCO2	none (no result: S1P4 ag, S1P3 antag, Pf gamet viab, S1P4 antagonist)
O=C(NCC1CCN(c2ccc(S(=O)(=O)N3CCCC3)cc2)CC1)c1ccccc1F	none (no result: EP2 antag, S1P4 ag, S1P3 antag, Pf gamet viab, S1P4 antagonist)
Cc1cccn2cc(-c3ccc(S(=O)(=O)N4CCOCC4)cc3)nc12	none
Cc1ccc(Cn2nc(C)c(NC(=O)c3cc(-c4ccc5c(c4)OCO5)on3)c2C)cc1	S1P4 ag 19.2 | S1P4 agonist cf inactive | S1P1 ag inactive
Cc1cc(C(=O)CN2C(=O)C(=O)N(Cc3ccccc3)C2=O)c(C)n1-c1ccccc1F	S1P4 ag 13.0 | S1P4 agonist cf inactive | S1P1 ag inactive
CCOC(=O)c1c(NC(=O)CN2CCCc3ccccc32)sc(C(C)=O)c1C	S1P4 ag 16.4 | S1P4 agonist cf inactive | S1P1 ag inactive
Cc1oc2cc(OC(=O)c3ccco3)ccc2c(=O)c1-c1nc2ccccc2n1C	S1P4 ag 11.9 | S1P4 agonist cf inactive | S1P1 ag inactive
Cc1cccc2cc(CN(CCc3ccccc3)C(=O)NC3CCCCC3)c(=O)[nH]c12	none (no result: S1P4 ag, S1P3 antag, Pf gamet viab, S1P4 antagonist)
COc1ccc(Cn2ccnc2)cc1[N+](=O)[O-]	S1P4 ag 12.3 | S1P4 agonist cf inactive | S1P1 ag inactive
COc1ccccc1Nc1ccc(N)cc1	S1P4 ag 12.8 | S1P4 agonist cf inactive | S1P1 ag inactive
CCOc1cc(C(N)=O)cc(Cl)c1OCc1ccccc1	S1P4 ag 24.3 | S1P4 agonist cf inactive | S1P1 ag inactive
Cc1ccc(CN2CCN(Cc3cn[nH]c3-c3cccc(F)c3)CC2CCO)o1 (stereo not drawn)	S1P4 ag 15.1 | S1P4 agonist cf inactive | S1P1 ag inactive
O=C1CC2(CCN(C(=O)c3cc(F)cc(F)c3)CC2)Oc2ccccc21	none (no result: EP2 antag, S1P4 ag, S1P3 antag, Pf gamet viab, S1P4 antagonist)
Cc1ccc(S(=O)(=O)N(C)C)cc1-n1c(SCC(=O)Nc2ccc(F)cc2)nc2ccccc2c1=O	S1P4 ag 11.0 | S1P4 agonist cf inactive | S1P1 ag inactive
C(=N\Nc1nc(-c2ccccc2)cs1)/c1ccncc1	none
CC(=O)Nc1nn(C)c2nc(C)cc(C)c12	S1P4 ag 27.7 | S1P4 agonist cf inactive | S1P1 ag inactive
Cn1c(=O)[nH]c(=O)c2c1nc(SCC(=O)O)n2CCc1ccccc1	none (no result: Pf gamet viab)
CCOC(=O)N1CCC(N2Cc3cccc(C(=O)Nc4ccc(CC)cc4)c3C2=O)CC1	S1P4 ag 11.7 (no result: S1P3 antag) | S1P4 agonist cf inactive | S1P1 ag inactive
COc1ccc2nc(C)cc(SCC(NC(C)=O)C(=O)OC(C)C)c2c1 (stereo not drawn)	none
Cc1ccc(CN2CCN(Cc3cn[nH]c3-c3ccccc3)CC2CCO)o1 (stereo not drawn)	none
O=C(O)C1OC2OC3(CCCCC3)OC2C2OC3(CCCCC3)OC12 (stereo not drawn)	none (no result: Pf gamet viab)
CCOC(=O)c1cn(CC)c2cc(N3CCOCC3)c(F)cc2c1=O	S1P4 ag 13.7 | S1P4 agonist cf inactive | S1P1 ag inactive
CC(CC(=O)Nc1ncccn1)c1ccccc1 (stereo not drawn)	none (no result: S1P4 ag, S1P3 antag, Pf gamet viab, S1P4 antagonist)

Screens from PubChem BioAssay.
